Only some compounds are listed: those with a hit (about 9.3% of all), similar ones and a draw of the others.
ELG1 repair inh – blocks ELG1-dependent DNA repair in HEK293T cells | HEK293T ELG1-luciferase reporter, luminescence, 16 h; DNA damage induced by 5-fluorouridine | Potency, µM (series often up to 46.1 µM), inactives show at the top dose activity change, negative = inhibition, most hits filed as inhibitors | actives 2.3% (n = 330,000); note: % is set by controls: 0 for no effect and ±100 for the full control effect; nearly all actives have a fitted effect of over 55% in size
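DMSO vehicle served as the neutral condition. Each well held 2,000 cells given 5-fluorouridine plus compound; after 16 hr at 37 °C/5% CO2, ONE-Glo was added and luciferase measured 30 min later.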
SMN2 splice enh – increases expression of the SMN2 splice variant. HEK293 SMN2-luciferase splicing reporter, luminescence, 30-36 h. Potency, µM (series often up to 46.1 µM), inactives show top-dose activity change, positive = activation, hits mostly activators. actives 2.8% (n = 210,000); note: % of control where 0% means no effect; nearly all actives have a fitted effect of over 55% in size
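HEK293 cells carry an SMN2 […]–luciferase reporter in which exon 7 inclusion puts luciferase in frame. Cells were plated 10-12 h before compound addition, then incubated 30-36 h at 37C. ONE-Glo luminescence was read; sodium butyrate at 4.5 mM final served as control.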
NPC1 prom act – NPC1 promoter activation; Huh7 NPC1 promoter luciferase reporter, 24 h; Potency, µM (highest dose often 9.22 µM), for the others: at the highest dose activation, most hits filed as activators; AID 485313; actives 2.4% (n = 320,000); note: % of control where 0% means no effect; nearly all actives have a fitted effect of over 60% in size
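Luminescence from an NPC1 promoter-driven luciferase reporter in stably transfected Huh7 cells was measured after 24 h compound treatment at 37 °C, followed by 10 min ambient incubation with luciferase detection reagent.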
ELG1 genotox – genotoxicity induction in ELG1-luciferase HEK293T cells; AID 504466; Potency, µM (titrated, usually from 46 µM), for inactives: at the highest dose activity change, positive = activation, actives largely listed as activators; actives 1.3% (n = 330,000); HEK293T ELG1-luciferase reporter, luminescence, 16 h; note: % of control where 0% means no effect; nearly all actives have a fitted effect of over 60% in size
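DMSO vehicle served as control against compound-treated ELG1-luciferase HEK293T cells; exposure lasted 16 hr at 37 °C and 5% CO2, followed by ONE-Glo luminescence detection after 30 min.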
FLuc counter – firefly luciferase modulation, counter-screen for miR-21 project; P08659; purified FLuc, Km substrates, luminescence inhibition; Potency, µM (doses to about 57.5 µM), inactives show at the top dose activity change, negative = inhibition, hits mostly inhibitors; actives 6.9% (n = 360,000);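 note: plate controls were vehicle for no effect and reference inhibitor for full effect; nearly all actives have a fitted effect of over 55% in size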
Target sequence (P08659 whole entry, looked up): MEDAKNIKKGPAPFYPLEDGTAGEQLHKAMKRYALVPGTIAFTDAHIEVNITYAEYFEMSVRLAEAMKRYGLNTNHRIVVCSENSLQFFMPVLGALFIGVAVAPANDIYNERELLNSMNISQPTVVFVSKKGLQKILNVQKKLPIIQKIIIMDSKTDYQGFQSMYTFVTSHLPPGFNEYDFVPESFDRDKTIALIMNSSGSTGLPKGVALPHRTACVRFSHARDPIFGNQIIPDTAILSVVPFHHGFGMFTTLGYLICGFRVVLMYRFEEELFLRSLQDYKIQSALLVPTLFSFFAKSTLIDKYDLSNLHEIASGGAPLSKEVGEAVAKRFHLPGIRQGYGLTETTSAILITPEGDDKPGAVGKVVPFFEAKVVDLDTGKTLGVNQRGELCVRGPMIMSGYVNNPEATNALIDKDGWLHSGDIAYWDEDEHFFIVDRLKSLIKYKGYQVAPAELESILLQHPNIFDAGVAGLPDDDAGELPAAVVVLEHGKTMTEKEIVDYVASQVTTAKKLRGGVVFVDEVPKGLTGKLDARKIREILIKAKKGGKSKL
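Purified P. pyralis luciferase (10nM final) with 10uM D-luciferin and 10uM ATP (Km levels) in 50mM Tris acetate pH 7.5, 10mM Mg acetate, 0.01% Tween-20, 0.05% BSA; qHTS 6-point titration, ~60 µM downward; luminescence read.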
Rab9 promoter act – activators of Rab9 promoter; AID 485297; actives 2.8% (n = 320,000); Potency, µM (highest dose often 9.22 µM), inactives show top-dose activation, negative = inhibition, usual class: activators; Huh7 Rab9 promoter-luciferase reporter, luminescence, 24 h; note: % of control where 0% means no effect; nearly all actives have a fitted effect of over 60% in size
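Cell-based reporter: Huh7 stable for Rab9 promoter-driven luciferase, plated in reduced-serum medium with 10% FBS at 1500 cells/well, compound-treated 24 h at 37 °C, luminescence read after 10 min reagent.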
An asterisk follows results filed as active; ? = inconclusive; nt = no result shown. Calls come from the whole dose curve; as a rule, active = well fitted curve in the direction sought with a large enough effect; inconclusive = small, poorly fitted or top-dose-only effect, or another doubt; inactive = no such curve, though single readings can be large; an effect the other way counts as inactive or inconclusive. Potency is the fitted concentration of half-maximal effect.

SMILES | ELG1 repair inh | SMN2 splice enh | NPC1 prom act | ELG1 genotox | FLuc counter | Rab9 promoter act
O=C(c1cccc([N+](=O)[O-])c1)N1CCCC(C(=O)N2CCN(c3ccccc3)CC2)C1 (configuration not stated) | 1% | nt | 2% | -1% | 2% | 9%
CCOC(=O)Cc1csc(NC(=O)CCc2ccc(S(=O)(=O)N3CCOCC3)cc2)n1 | 12µM* | -20% | 2% | -23% | 1% | 12%
Cc1ccc2nc(SC(C)C(=O)N3CCCC3)[nH]c2c1 (configuration not stated) | ? | 11µM* | 15% | ? | ? | ?
C[C@]12C=C[C@H](O)CC1=CCC1C2CC[C@@]2(C)C1CCC21OCCO1 (some centres not stated) | 7% | nt | nt | -3% | nt | nt
NS(=O)(=O)c1ccc(CCNC(=O)C(=O)C2C(=O)Nc3ccccc32)cc1 (configuration not stated) | 5% | nt | 2% | -1% | 0% | -3%
COc1ccc(NC(=O)CCN2C(=O)[C@@H]3[C@H](C2=O)[C@H]2C=C[C@@H]3C2)cc1 | 16% | nt | 7% | 6% | -6% | -2%
O=C(CSc1cn(CC(=O)N2CCOCC2)c2ccccc12)Nc1ccccc1F | nt | nt | nt | nt | 0% | nt
COc1ccc(NC(=O)CCc2nc3ccccc3c(=O)[nH]2)cc1S(=O)(=O)N1CCCCC1 | 26µM* | nt | nt | -4% | nt | nt
O=C(COc1ccc(F)cc1Br)NCc1ccccn1 | nt | -7% | nt | nt | ? | nt
Cc1ccc(S(=O)(=O)N(C)c2ccc(C(=O)NCCc3ccccc3)cc2)cc1 | ? | nt | 29% | 15% | ? | ?
Cc1ccc(Cn2cccc(NC(=O)NCc3ccccc3)c2=O)cc1 | -21% | -20% | -4% | -5% | ? | -4%
CCN(CC(=O)Nc1cc(S(=O)(=O)N2CCOCC2)ccc1C)Cc1ccccc1 | -9% | nt | -5% | -1% | 1% | -16%
COc1cccc(CCc2ccccc2OCC[C@@H]2C[C@@H](O)CN2C)c1 | nt | -38% | nt | nt | nt | nt
Cc1cc2oc(C(=O)Nc3nonc3C)c(C)c2cc1C | ? | nt | 1.1µM* | 10µM* | 2.4µM* | 4µM*
CCOC(=O)CCSc1nc(C)c2cc(C)ccc2n1 | ? | -6% | 16% | 18µM* | 9.5µM* | 22%
COc1ccc(Nc2cnn(-c3nc4ccccc4s3)c(=O)c2Cl)cc1 | ? | 10µM* | ? | ? | 11µM* | ?
O=c1c(-c2ccc(O)cc2)coc2cc(O)ccc12 | nt | 13µM* | 9.2µM* | nt | nt | 10µM*
CS(=O)(=O)N(CCc1ccccc1)CC(=O)N1CCN(Cc2ccc3c(c2)OCO3)CC1 | nt | -35% | nt | nt | 1% | nt
CC1(CC(=O)Nc2ccccc2)NC(=S)N(c2ccccc2)N1 (configuration not stated) | ? | 18% | 2% | 17% | ? | 8%
Brc1ccc(-c2cn3ccccc3n2)s1 | ? | 7.1µM* | 1µM* | 0.65µM* | 0.76µM* | 0.35µM*
CN(Cc1ccccc1)C(=O)C1CCCN1S(=O)(=O)c1ccc(Cl)cc1 (configuration not stated) | 9% | nt | -9% | -1% | 6% | 2%
Nn1c(COc2ccc(Cl)cc2)nc2ccccc2c1=O | ? | 14µM* | ? | ? | ? | ?
Cc1cc(C(=O)CSC(C)c2nc3ccccc3c(=O)[nH]2)c(C)n1C (configuration not stated) | -5% | -20% | -15% | -1% | -1% | -6%
CCOc1ccc(CCNC(=O)COC(=O)c2ccc(OC)c(OC)c2OC)cc1OCC | 9.2µM* | -1% | -8% | -4% | 1% | -3%
Cc1ccc2c(Cl)c(C(=O)NC3CC3)sc2c1 | ? | nt | 2µM* | ? | 4.8µM* | 4µM*
SMILES | ELG1 repair inh | SMN2 splice enh | NPC1 prom act | ELG1 genotox | FLuc counter | Rab9 promoter act
COc1ccc(-n2nc(C(=O)NCC(=O)NC(C)C)c3ccccc3c2=O)c(OC)c1 | 4% | nt | 4% | -1% | 0% | 1%
Cc1sc(NC(=O)CN2CCN(c3ccccn3)CC2)c(C#N)c1C | 12µM* | -10% | -4% | -2% | -1% | 9%
Clc1ccc(-c2cn3cc(Cl)ccc3n2)cc1 | ? | nt | 3.5µM* | 1.3µM* | 0.27µM* | 0.79µM*
CC[n+]1c(/C=C/C=C/N(C(C)=O)c2ccccc2)sc2ccccc21 | -13% | -22% | -3% | -7% | 0% | -4%
COc1cccc(CN2CCNC(=O)C2CC(=O)NCCn2ccc3ccccc32)c1OC (configuration not stated) | -6% | 15% | 1% | -5% | 4% | -4%
N#Cc1ccccc1NC(=O)c1ccc(-c2ccccc2Cl)o1 | ? | ? | 4µM* | ? | ? | ?
CC(=O)N1CCc2cc(N=NC3=C(O)CC(C)(C)CC3=O)ccc21 | ? | ? | 4µM* | ? | 13µM* | 1.6µM*
COc1cc(OC)cc(C(=O)NNC(=O)c2ccc(S(=O)(=O)N(C)c3ccccc3OC)cc2)c1 | 15µM* | nt | 0% | -5% | 2% | 8%
CC(C)c1cc(C(=O)NNC(=S)NC2CCCCC2)cs1 | ? | nt | 4µM* | ? | ? | ?
O=c1c2ccccc2sn1-c1ccc(S(=O)(=O)N2CCCC2)cc1 | 16% | -7% | 9% | 0% | 4.8µM* | 21%
O=C(N/N=C/c1ccc2c(c1)OCO2)c1ccc2c(c1)OCO2 | ? | nt | 2.2µM* | -4% | ? | 2.5µM*
Cc1ccnc(NC(=O)c2oc3ccccc3c2C)c1 | ? | nt | 2.8µM* | ? | 1.2µM* | 2.5µM*
Cn1c(=O)c2c(SCc3cccnc3)nc(CC(C)(C)C)nc2n(C)c1=O | ? | -7% | 2% | -6% | -2% | -10%
COc1cc(OC)c(N(C)S(=O)(=O)c2cccc(C(=O)Nc3nc(C)cs3)c2)cc1Cl | 18µM* | nt | -1% | -10% | 0% | -4%
Cc1ccc(CCC(=O)Nc2ccc(N(C)C)cc2)o1 | 6% | nt | 17% | 2% | ? | 11%
CCCCCSc1nc(N2CCOCC2)c2c(c1C#N)CC(C)(C)OC2 | -29% | -12% | 1% | 0% | 2% | -10%
C=CCn1c(SCC(=O)N2CCOCC2)nc2sc3c(c2c1=O)CCCC3 | 18µM* | 11% | -1% | -11% | 5% | -8%
COc1ccc(NC(=O)CCNS(=O)(=O)c2ccc3c(c2)CCCC(=O)N3)cc1 | nt | nt | nt | nt | -6% | nt

Compound activity (PubChem)
